Inconclusive results are not listed. Values without a mark were called inactive. Calls of active or inactive are those of the source. Calls come from the whole dose curve; as a rule, active = well fitted activation curve with a large enough effect in the repeat runs; inconclusive = weak or mixed curves; inactive = no such curve, though single readings can be large or run the other way.
Target: Nuclear receptor subfamily 1 group I member 2 (Homo sapiens) (UniProt O75469)
Assay: CYP3A4 induction through human pregnane X receptor (PXR) by small molecules, qHTS assay (AID 1346984); note: nearly all actives have a fitted effect of over 40% in size
Conditions: DPX-2 HepG2 PXR, CYP3A4-luciferin luminescence, 24 h; series mostly up to 46.1 µM; activation: at the top concentration
From the text: National Center for Advancing Translational Sciences [NCATS]
NIH Chemical Genomics Center [NCGC]
U.S. Environmental Protection Agency [EPA]
National Institutes of Environmental Health Sciences [NIEHS]
National Toxicology Program [NTP]
The Pregnane X receptor (PXR), a ligand activated nuclear receptor plays a critical role in the regulation of genes involved in drug metabolism and transporters. Activation of PXR is responsible for unwanted adverse drug reactions. PXR binds xenobiotics and when compounds interact with PXR enhances the expression of CYP3A genes. Identifying the compounds with the potential for PXR activation and CYP3A4 induction can be of importance in improving the efficacy of drugs with less toxicity and avoiding drug-drug interactions.
DPX-2 (Puracyp, Inc.) cell lines, used for screening against human PXR activation has HepG2 cells co-transfected with a PXR response element and a luciferase construct containing CYP3A4 promoter. Increase in luciferase activity can be used to identify the compounds that cause the induction of CYP3A4.
DPX-2 cells were dispensed at 2,000 cells per well in 5uL of assay medium into white, solid-bottom 1536-well plates using a Multidrop Combi dispenser (Thermo Scientific). The assay plates were incubated at 37C for 5hr before transferring 23nL of test compounds dissolved in DMSO and positive control via Pintool station (Wako). The assay plates were incubated at 37C for 24hr. After 24hr compound treatment, 1uL of 3uM (final concentration) P450 substrate (P450-Glo CYP3A4 screening system with Luciferin-IPA, Promega) was added by a Flying Reagent Dispenser (FRD, Aurora Discovery). The assay plates were incubated for 3hr at 37C. Then 5ul One-Glo assay reagent (Promega) was added to each plate by an FRD and following 30 min incubation at room temperature, luciferase activity was quantified on a ViewLux plate reader (Perkin Elmer).
% is set by controls: 0 for no effect and ±100 for the full control effect.

| SMILES | activation | outcome |
| --- | --- | --- |
| OC(O)C(Cl)(Cl)Cl | 11.1% | – |
| C#CCN(C)[C@H](C)Cc1ccccc1 | 2.92% | – |
| O=[N+]([O-])c1ccccc1 | -3.27% | – |
| CCOC(=O)c1ccccc1C(=O)OCC | -0.319% | – |
| O=C(O)c1ccccn1 | -4.44% | – |
| C[C@]12CC[C@H]3[C@@H](CC[C@@]45O[C@@H]4C(O)=C(C#N)C[C@]35C)[C@@H]1CC[C@@H]2O | -4.73% | – |
| CC1OC(C)OC(C)O1 (stereo not given) | – | inactive |
| O=[N+]([O-])c1ccc([As](=O)(O)O)cc1 | -15.1% | – |
| Clc1ccc(Cl)cc1 | 5.5% | – |
| CC(C)=C[C@@H]1[C@@H](C(=O)OCc2coc(Cc3ccccc3)c2)C1(C)C | 13% | – |
| CN(C)[C@@H]1C(=O)C(C(N)=O)=C(O)[C@@]2(O)C(=O)C3=C(O)c4c(O)cccc4[C@@](C)(O)[C@H]3C[C@@H]12 | -1.05% [at 20.6 µM] | – |
| O=C(NC(=O)c1c(F)cccc1F)Nc1cc(Cl)c(OC(F)(F)C(F)C(F)(F)F)cc1Cl (stereo not given) | 0.277% | – |
| O=c1n(Cl)c(=O)n(Cl)c(=O)n1Cl | -8.94% | – |
| Clc1ccccc1Cl | -2.91% | – |
| Nc1ccccc1C(=O)O | -2.9% | – |

Source: PubChem BioAssay (Tox21)
